The source of these data is PMC9574860, “Chemical Toolkit for PARK7: Potent, Selective, and High-Throughput” (Journal of Medicinal Chemistry, 2022).

Molecules are shown by their SMILES. The whole screen tested about 7,900 compounds, of which about 400 (5.1%) showed an effect of 50% or more. The sample holds strong results, similar compounds and a random draw of the others, so the mix is not that of the screen.

For the assay, the target named is Parkinson's disease protein 7 (PARK7/DJ1) (human, UniProt Q99497). The experiment in a line: primary screen, percent inhibition; read as competition with a fluorescent probe by fluorescence polarization; higher = more effect of the substance. The settings on record: 100 µM. In outline: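 Fluorescence-polarization probe displacement (JYQ-107, 20 nM final, 2 h) after 2 h preincubation of PARK7 (0.2 μM final) with each fragment at 100 μM final. Read-out ex/em 480/520 nm; remaining activity derived from FP signal loss relative to reference controls.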
Sequence of Parkinson's disease protein 7 (PARK7/DJ1) (Q99497 whole entry, looked up, the tested form may be a part): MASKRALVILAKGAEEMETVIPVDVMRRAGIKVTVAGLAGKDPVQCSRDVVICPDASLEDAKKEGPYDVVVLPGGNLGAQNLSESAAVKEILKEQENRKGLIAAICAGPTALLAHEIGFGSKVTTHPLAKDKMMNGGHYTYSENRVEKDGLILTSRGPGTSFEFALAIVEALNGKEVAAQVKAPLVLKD
As to `C=CC(=O)N1CCC(NC(=O)c2oc(C)cc2C)CC1`, the Inhibition % came out at 3.91%.

`CC1(C)OB(c2cccc3c2CCC3)OC1(C)C`: the Inhibition % is 3.3%.

Take `O=C1CC2(CCN(Cc3ccc(Cl)cc3Cl)CC2)N1`: the Inhibition % came to -1.16%.

With `CCOc1cc(C)ccc1S(=O)(=O)n1cccn1`, the Inhibition % is reported as 0.108%.

Turning to `O=S(=O)(F)c1ccc(Br)cc1`, the Inhibition % is 13.2%.

For `NC(=O)N1CCc2cc(S(=O)(=O)F)ccc21`, the Inhibition % was 10.9%.

Turning to `CCn1ncc(C(=O)CCl)n1`, the Inhibition % is recorded as 87.8%.

Regarding `CS(=O)(=O)c1ccc(CNC(=O)CCl)cc1`, the Inhibition % turned out to be 10.2%.

For the molecule `CCOc1ccncc1S(=O)(=O)Oc1cccc(F)c1`, the Inhibition % worked out at 58.4%.

`C=CC(=O)Nc1cc2ccccn2n1`: the Inhibition % turned out to be 30.2%.

In the case of `O=C(CCCl)Nc1ccc(Cl)cc1`, the Inhibition % was 9.16%.

`O=C(O)c1ccnnc1S`: the Inhibition % was determined as 83.3%.

Turning to `O=S(=O)(F)c1cccc(CO)c1`, the Inhibition % was 96.8%.

For the molecule `Cc1ccc(F)c(OS(=O)(=O)c2cn[nH]c2C)c1`, the Inhibition % is reported as 11.7%.

Consider `CC1=NOC(=O)C1CC(=O)O` (stereo not drawn), for which the Inhibition % turned out to be 99%.

In the case of `CCCn1c(C)nnc1CN(C#N)c1cc(C)ccc1F`, the Inhibition % came out at 20.1%.

For the molecule `CN(CC1COc2ccccc2O1)C(=O)CCl` (stereo not drawn), the Inhibition % was 96.7%.

With `C=CC(=O)N1Cc2ccccc2OC(C)(C)C1`, the Inhibition % is given as 13.6%.

In the case of `CC(=O)NCCc1ccc(C(=O)CCl)s1`, the Inhibition % turned out to be 90.4%.

As for `Cc1ccc(C=CS(=O)(=O)Nc2cnn(CCO)c2)cc1`, the Inhibition % is on record as 14.7%.

For `CC1(C)C(=O)Nc2ccc(C(=O)CCl)cc21`, the Inhibition % was determined as 32.9%.

As for `O=C(CCl)Nc1ccccc1C(F)(F)F`, the Inhibition % is on record as 11.7%.

As for `O=C(O)C1COCCN1C(=O)C=Cc1ccc(Cl)s1` (stereo not drawn), the Inhibition % stood at 13.1%.

As to `O=C1CCN1c1ccccc1`, the Inhibition % came to 5.28%.

As to `Cc1cc(C(=O)Cn2cnc(C#N)n2)c(C)s1`, the Inhibition % worked out at 2.94%.

For the molecule `C=CC(=O)Nc1ccc(S(=O)(=O)N2CCCC2)cc1`, the Inhibition % stood at 8.4%.

With `C=CC(=O)N1CCCC(c2nnc3n2CCC3)C1` (stereo not drawn), the Inhibition % is reported as 5.59%.

As to `O=C(O)c1ccc(CS)cc1`, the Inhibition % is reported as 17.3%.

As for `CN(C)CCn1c(S)nc2ccccc2c1=O`, the Inhibition % is recorded as 82.9%.

For `CN(c1ccn(C)n1)S(=O)(=O)c1ccccc1S(=O)(=O)F`, the Inhibition % is reported as 97.9%.

Take `C=CC(=O)N(C)CC(=O)N1CCOCC1`: the Inhibition % was 16.7%.

Consider `CC(=O)Nc1ccc(Sc2nccnc2C#N)cc1`, for which the Inhibition % is recorded as 18.2%.

For the molecule `Cc1ccc(-n2cnc(Cl)c2C#N)cc1`, the Inhibition % stood at 6.79%.

`CC1CCC2(CC1)NC(=O)N(CC=CCl)C2=O` (stereo not drawn): the Inhibition % is -0.501%.

With `O=C(CCl)c1ccc2c(c1)COC2`, the Inhibition % was determined as 72.7%.

As for `O=C(CCl)Nc1ccc(F)c(Cl)c1`, the Inhibition % amounted to 21.3%.

Consider `C=CC(=O)N1CC(C(C)C)c2ccccc21` (stereo not drawn), for which the Inhibition % is given as 5.57%.

With `CN(C)S(=O)(=O)c1ccc(S)nc1`, the Inhibition % is reported as 31.2%.

On to `O=C(Cn1nc(-c2ccccc2)oc1=O)N1CCSCC1`, for which the Inhibition % is 5.67%.

Turning to `CSC1(CNc2cccc(C#N)n2)CCC1`, the Inhibition % is 11.9%.

For the molecule `CCc1cccc(NC(=O)CCl)c1`, the Inhibition % was found to be 14.1%.

For `O=C(CCl)NC1CCCC1`, the Inhibition % is given as 15.6%.

Turning to `O=C(CCl)NCc1ccc(N2CCOCC2)c(F)c1`, the Inhibition % was 10.8%.

For the molecule `C=CC(=O)N1CC(Cc2cccs2)C1`, the Inhibition % was 12.5%.

As for `Cc1noc(C)c1C(=O)CCl`, the Inhibition % was determined as 13.5%.

Consider `CC(C)(C)n1nccc1B1OC(C)(C)C(C)(C)O1`, for which the Inhibition % is listed as 6.06%.

As for `COc1ccc(C(=O)CCl)c2c1C(=O)CO2`, the Inhibition % is on record as 64.2%.

On to `Cc1ccc(C(=O)CCl)s1`, for which the Inhibition % came to 28.1%.

Regarding `CC1(C)OB(c2ccco2)OC1(C)C`, the Inhibition % worked out at 7.09%.

For the molecule `Cc1ccc(N)cc1B1OC(C)(C)C(C)(C)O1`, the Inhibition % came to 14.1%.

In the case of `C=CC(=O)N1CCC(c2ccco2)CC1`, the Inhibition % was 8.73%.

For the molecule `O=S(=O)(F)c1ccc(Nc2ccc(F)cc2)nc1`, the Inhibition % is 2.34%.

As to `Cc1nc(C=CC(=O)N2CCC(C)(C(=O)O)C2)cs1` (stereo not drawn), the Inhibition % amounted to 5.72%.

As for `C=CC(=O)N1CC(Cc2cccc(C)c2)C1`, the Inhibition % was determined as 6.59%.

Turning to `CN(CCOc1ccccc1F)C(=O)CCl`, the Inhibition % worked out at 94.1%.

`CC1CC(N2CCCCC2Cn2cncn2)C(=O)O1` (stereo not drawn): the Inhibition % is 1.57%.

Consider `N#Cc1ccncc1C(=O)O`, for which the Inhibition % is 12.3%.

On to `C=CC(=O)N1CCN(CC(C)C)C(=O)C1C` (stereo not drawn), for which the Inhibition % came out at 0.151%.

For the molecule `CN(Cc1ccccc1)C(=O)C=CC(=O)O`, the Inhibition % was found to be 23.5%.

On to `C=CC(=O)NCC1(C)CCOC2(CCC2)C1` (stereo not drawn), for which the Inhibition % is given as 13.5%.

Consider `CCN(C(=O)Cn1cnc(C#N)n1)C1=CCCCC1`, for which the Inhibition % is 6.47%.

In the case of `O=C(CCCl)Nc1ccc2c(c1)OCO2`, the Inhibition % is reported as 13.1%.

Turning to `CC(CC#N)Sc1ccccc1NC(=O)CCl` (stereo not drawn), the Inhibition % was 10.5%.

For `COc1cc(C(=O)O)ccc1S(=O)(=O)F`, the Inhibition % was 31.2%.

`CC1(C)OB(Cc2cc(F)cc(F)c2)OC1(C)C`: the Inhibition % is reported as 6.97%.

On to `CN(Cc1ccc(OC(F)F)cc1)C(=O)CCl`, for which the Inhibition % is given as 51.1%.

With `O=C1NC(C2CC2)C1C1CC1` (stereo not drawn), the Inhibition % was found to be 6.35%.

As to `N#CN(CCn1cncn1)c1ccccc1`, the Inhibition % is reported as 6.47%.

On to `CN1CCN(CCCCl)CC1.Cl.Cl`, for which the Inhibition % worked out at 9.44%.

Regarding `CCOc1ccc(C(=O)CCl)cc1`, the Inhibition % stood at 84.9%.

Consider `N#Cc1nccnc1N1CCc2c(F)ccc(F)c2C1`, for which the Inhibition % amounted to 41%.

In the case of `O=C(CCl)NC(=O)OCc1ccccc1`, the Inhibition % is listed as 33.1%.

For the molecule `Sc1nc2ccccc2nc1S`, the Inhibition % was 8.25%.

Consider `CC(C)CN(C1CC1)S(=O)(=O)C=Cc1ccccc1`, for which the Inhibition % worked out at 13.3%.

Take `O=C(CCl)Nc1ccc2c(c1)NC(=O)CO2`: the Inhibition % is on record as 32.7%.

Take `O=C(CCl)Nc1ccc(-c2ccccc2)cc1`: the Inhibition % worked out at 4.3%.

In the case of `C=CC(=O)NCc1cc(C)on1`, the Inhibition % was determined as 8.31%.

In the case of `Cc1nn(C)c(Cl)c1C=CC(=O)N1CCNC(C)C1.Cl` (stereo not drawn), the Inhibition % was determined as 11%.
